Hits are enriched below; roughly 4.1% of the tested compounds scored in any of these assays.
hcDAF-12 act: activates DAF-12 receptor from parasite H. contortus. 1.4% of 370,000 active. HEK293 hcDAF-12 lit1-tk-luc reporter, luminescence; 0% DMSO, 100% Δ7-dafachronic acid. activation, % at 6.8 µM. AID 652067;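 active = activation above the mean of all tested compounds plus 3 SD, cut at about 5.5% in these data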
hgDAF-12 ag: hgDAF-12 agonism, primary luciferase screen. HEK293 GAL4-hgDAF12 UAS-luciferase reporter, agonist luminescence; normalized to butyrate control. activation, % at 6.8 µM. 1.8% of 370,000 active;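 active = activation above a cutoff set at the mean of all screened compounds plus 3 SD, cut at about 10% in these data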
DAX1 inh-1: inhibits human nuclear receptor DAX1 | HEK293 Gal4-DAX1 luciferase reporter, luminescence | inhibition, % at 6.75 µM | 0.99% of 340,000 active | AID 504766;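 active = inhibition above the mean over all tested compounds plus 3 SD, cut at about 4.2% in these data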;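 also: inhibition shows as a rise in luminescence from relieved DAX1 repression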
Target sequence (P51843 207-470 limits assumed): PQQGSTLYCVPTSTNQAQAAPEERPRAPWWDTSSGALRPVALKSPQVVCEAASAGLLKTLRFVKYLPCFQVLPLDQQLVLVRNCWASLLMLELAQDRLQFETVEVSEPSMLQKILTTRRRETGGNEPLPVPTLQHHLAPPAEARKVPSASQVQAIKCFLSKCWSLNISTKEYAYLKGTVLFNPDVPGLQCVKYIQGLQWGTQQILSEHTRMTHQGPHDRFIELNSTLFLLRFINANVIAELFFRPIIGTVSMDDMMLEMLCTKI
ssDAF12 agonist: activates DAF-12 receptor from parasite S. stercoralis; HEK293 ssDAF-12/GRIP1 lit1-tk-luc reporter, luminescence; % of 3 µM dafachronic acid response; activation, % at 6.8 µM; 1% of 370,000 active; AID 652126;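 active = activation above the mean over all tested compounds plus 3 SD, cut at about 0.9% in these data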
DAX1 inh-2: DAX1 (NR0B1) inhibition, primary screen; HEK293T StAR-luciferase reporter, SF-1/DAX-1 repression relief; inhibition, % at 6.8 µM; 1.1% of 370,000 active; AID 652010;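 active = inhibition above the mean over all tested compounds plus 3 SD, cut at about 3.6% in these data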;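 also: higher inhibition means more luminescence from relief of DAX-1 repression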
A number is an active result; . = inactive; / = no result given.

SMILES	hcDAF-12 act	hgDAF-12 ag	DAX1 inh-1	ssDAF12 agonist	DAX1 inh-2
S=C(NCCc1ccccc1)Nc1ccc(Cl)cc1	.	10.8	.	.	.
COc1ccc(-c2nnc(SCC(=O)Nc3ccccc3OC)o2)cc1	.	.	.	.	4.3
CCOC(=O)C1=C(C(=O)OCC)C2N(Cc3ccc(C#N)cc3)c3ccccc3[C@@]23C[C@@H](C(=O)OC)N(S(=O)(=O)c2ccc(C)cc2)C3=N1 (stereo partly specified)	.	.	/	.	.
CCOC(=O)NN1C(=O)c2ccccc2NC1c1ccc(OC)c(OC)c1 (stereo unspecified)	.	.	4.6	.	.
Cc1cccc(Cn2cc(CN3CC(N4CCN(CCOC(=O)c5cc6ccccc6o5)CC4)CS3(=O)=O)nn2)c1 (stereo unspecified)	.	.	/	.	.
Cc1cc(Nc2ccc(C)c(Br)c2)n2nc(C)nc2n1	.	.	4.4	.	.
c1ccc(-c2ccc(CNc3nc(-c4ccccn4)nnc3-c3ccccc3)cc2)cc1	.	.	/	.	/
CNc1cccc(-c2ccc(C(C)=O)s2)n1	.	.	/	.	4.0
CC(=O)N1CCN2C(=O)C1CCCC(=O)c1cc(C3CCCCC3)ccc12 (stereo unspecified)	.	.	4.3	.	.
Cc1cc(C)cc(C(=O)O/N=C(\N)c2ccc(Br)cc2)c1	.	.	.	.	.
c1ccc(OC2CCN(c3ncnc4sccc34)CC2)cc1	.	.	/	.	/
COC(=O)c1cc(-c2ccc(C(C)=O)cc2)c(=O)n2c1CCC2	.	.	/	.	.
COC(=O)[C@]12C[C@H](CC(=O)NCc3cccs3)C(=O)N(Cc3ccc4c(c3)OCO4)C1=C[C@H](COCc1ccccc1)O[C@@H]2C	.	.	/	.	.
COC(=O)c1cc2c(c3c4ccccc4n(S(=O)(=O)c4cccc(C)c4)c13)C(=O)N(Cc1ccccc1OC)C2	.	.	/	.	.
N/C(=N\OC(=O)c1ccc2c(c1)OCO2)c1ccncc1	.	.	5.1	.	.
CCOC(=O)Cn1cc(CN2C(C(=O)OC)CN(Cc3ccc(OC)cc3)CCS2(=O)=O)nn1 (stereo unspecified)	.	.	/	.	.
O=C(CSc1nnc(NC2CCCCC2)s1)N1CCOCC1	.	.	.	.	4.1
COC(=O)CCC(=O)OC	.	.	4.4	.	.
Cc1ccccc1CN[C@@H]1CC[C@@]23CCCN2C(=O)CCC[C@H]3C1	.	.	/	.	/
CCS(=O)(=O)Nc1ccc2c(c1)C(=O)N(C)[C@@H]1CC[C@H](CC(=O)NCCOC)O[C@H]1CO2	.	.	/	.	.
COC(=O)N1CCCC1c1cccc2[nH]cc(C)c12 (stereo unspecified)	.	.	/	.	.
COC(=O)[C@H](C(C)C)N(Cc1cn(Cc2ccccc2)nn1)S(=O)(=O)c1ccc(F)cc1Br	.	.	/	.	.
CC(C)C[C@@H](CN1CCCC1CN1C(=S)NC[C@@H]1Cc1ccccc1)N1C[C@H](Cc2ccc(O)cc2)N(CCc2ccccc2)C1=S (stereo partly specified)	.	.	/	.	.
CCC(C)(C(=O)NC1CCCCC1)N(C)C(=O)c1ccccn1 (stereo unspecified)	6.1	.	.	.	.
COc1cc(OC)c(C(=O)Nc2ccc3ccccc3c2)cc1OC	/	/	5.2	/	/
SMILES	hcDAF-12 act	hgDAF-12 ag	DAX1 inh-1	ssDAF12 agonist	DAX1 inh-2
CCOC(=O)CSC1=NC(=O)/C(=C\c2ccc(Cl)cc2)S1	.	.	.	1.3	.
Cc1cccc2cc(CN(Cc3ccccc3)C(=S)NCCCN(C)C)c(=O)[nH]c12	.	.	5.4	.	.
O=C(CCc1ccccc1)N[C@H]1/C(=N/O)CCC[C@]12C(=O)N(Cc1ccccc1)c1ccccc12	.	.	/	.	.
O=C(O)c1ccc(NC(=O)c2ccccc2NC(=O)c2ccccc2Cl)cc1	.	.	4.5	.	.
CCN(CC(=O)Nc1ccccc1C(F)(F)F)C(=O)c1ccc(N2C(=O)CCC2=O)cc1	.	.	.	.	.
Cn1cc(/C=C(\NC(=O)c2ccccc2)C(=O)NCCCN2CCOCC2)c2ccccc21	.	.	.	1.3	.
Cc1ccc(NC2c3ccccc3C(=O)N2c2cccnc2)cc1 (stereo unspecified)	.	.	5.5	.	.
Cc1cccc(C)c1N1C(=O)c2ccccc2NC(=O)C1C(=O)NCCc1ccccc1 (stereo unspecified)	.	.	/	.	.
COc1ccc(-c2ccc(C(=O)Nc3ccc4c(c3)OCO4)c3occc23)c(C)c1	.	13	/	.	.
Clc1ccc(OCc2cn3ccccc3n2)c2ncccc12	.	.	.	.	.
CCOc1ccc(C(=O)Nc2ncccc2Cl)cc1	.	11	.	.	.
COCCNC(=S)N(C)[C@H]1C[C@H]2c3[nH]c4c(-c5ccc6c(c5)OCO6)cccc4c3CCN2C[C@H]1[C@H](C)O	.	.	/	.	.
CCC(=O)N1CCc2cc(Br)c(S(=O)(=O)NCCCN(C)Cc3ccccc3)cc21	.	.	/	.	.
COc1ccc(C(=O)n2cnc3ccccc32)cc1[N+](=O)[O-]	.	.	.	1.4	.
c1ccc(C2NCCc3ccccc32)cc1 (stereo unspecified)	.	.	.	.	.
O=C(NC1CCCCC1)Oc1ccccc1	.	.	6.9	.	.
O=C(/C(N=Nc1cccc(C(F)(F)F)c1)=C(/O)c1cccs1)C(F)(F)F	.	.	.	.	.
CCC(C)(C(=O)NC1CCCCC1)N(C(=O)c1ccccn1)c1ccccc1 (stereo unspecified)	.	.	.	.	.
N/C(=N\OC(=O)c1cccc(Br)c1)c1ccccc1	6.1	.	.	1.3	.
COc1cccc(Nc2nc(C)nc3c2oc2ccccc23)c1	.	.	.	.	.
COC(=O)c1ccc2c(c1)NC(=O)C(N(CC(C)C)CC(C)C)S2 (stereo unspecified)	.	.	5.1	.	.
CC1(C)CC(=O)c2cnc(NC3CC3)nc2C1	.	.	.	.	.
CSC1=NC(=O)/C(=C/c2ccc(SC)cc2)S1	.	13	.	.	.
Cc1c(C(=O)NC2CCCc3ccccc32)oc2ccc(S(=O)(=O)N3CCOCC3)cc12 (stereo unspecified)	.	.	5.8	.	.
O=C(CCn1nnc(-c2cccs2)n1)N1CCCC1	.	.	/	.	.
SMILES	hcDAF-12 act	hgDAF-12 ag	DAX1 inh-1	ssDAF12 agonist	DAX1 inh-2
N/C(=N\OC(=O)c1ccncc1)c1cccc([N+](=O)[O-])c1	.	.	.	.	.
CCOc1cc(N(CC)CC)ccc1/C=C(/C#N)c1nc2ccccc2[nH]1	.	.	6.5	.	.
O=C(COC(=O)c1nc(Cl)ccc1Cl)Nc1ccc(Cl)cn1	5.7	.	.	1.0	.
Cc1ccccc1CNC(=O)Nc1ccc(Cl)cc1	.	.	5.5	.	.
COc1ccc(C(=O)O/N=C(\N)c2ccncc2)cc1OC	.	.	.	.	.
C[C@@H]1COc2cccc(N3CCSCC3)c2S(=O)(=O)N1C	.	.	/	.	.
O=C(NCCCN1CCOCC1)c1ccccc1N1C(=O)[C@@H]2Cc3c([nH]c4ccccc34)C(c3ccccc3)N2C1=O (stereo partly specified)	5.8	.	/	.	.
O=C(NCCO)/C(=C/c1ccc2c(c1)OCO2)NC(=O)c1ccc(Br)cc1	.	.	4.5	.	.
O=S(=O)(NCC1NCCc2ccccc21)c1ccccc1 (stereo unspecified)	.	.	8.3	.	.

Screens: PubChem BioAssay, The Scripps Research Institute Molecular Screening Center
